# Screening data deposited in PubChem BioAssay by several laboratories.
# This is a sample that favours compounds with a hit; in the whole collection about 3.7% have one here.
# BoNT-F LC inh: blocks Botulinum neurotoxin F light chain protease. Multiplex microsphere protease cleavage assay, flow cytometry. inhibition, % at 10 µM. 360,000 compounds, 0.22% hits; in the data active means inhibition above about 35%, passing the limit was not always enough; inconclusive means no clear call, values can overlap the other calls; further: plate controls were buffer without enzyme for full effect and enzyme alone for no effect
# MazEF act: activators of E. coli MazEF toxin-antitoxin RNase; activation, % at 20 µM; AID 504720; P0AE70; 350,000 compounds, 0.32% hits; FAM/BHQ RNA-DNA oligo cleavage fluorescence, 5 h; in the data active means activation above about 50%
# Target sequence (P0AE70 whole entry, looked up): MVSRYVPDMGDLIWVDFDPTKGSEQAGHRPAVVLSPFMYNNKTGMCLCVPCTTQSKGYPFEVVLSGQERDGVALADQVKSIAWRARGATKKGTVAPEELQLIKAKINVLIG
# Autofluor counter: flagged as autofluorescent in microsphere protease counterscreen; compound autofluorescence counterscreen, microsphere flow cytometry; active compounds read high; 360,000 compounds, 3.1% hits; AID 624483; fluorescence intensity (test concentration not listed); in the data active means fluorescence intensity above about 16000; inconclusive means no clear call, values can overlap the other calls
# Anthrax LF inh2: inhibitors of Bacillus anthracis lethal factor protease | P15917 | multiplex microsphere protease cleavage assay, LF | inhibition, % at 10 µM | 360,000 compounds, 0.12% hits; further: plate controls were buffer without enzyme for full effect and enzyme alone for no effect
# BoNT A protease: BoNT A light chain protease inhibition. multiplex microsphere protease substrate cleavage, flow cytometry. inhibition, % at 10 µM. 360,000 compounds, 0.17% hits. AID 588499; further: plate controls were buffer without enzyme for full effect and enzyme alone for no effect
# The depositor's hits bear a star; ? = inconclusive; . = not tested or not shown. Unless noted, no stated cut-off is given here; in the data, active means inhibition above about 30%; inconclusive means no clear call, values can overlap the other calls; inactive means below that.
SMILES,BoNT-F LC inh,MazEF act,Autofluor counter,Anthrax LF inh2,BoNT A protease
O=c1nc(/C=C/c2cccn2-c2ccc([N+](=O)[O-])cc2)cc(C(F)(F)F)[nH]1,1,-9,2104,-2,0
COc1ccc([N+](=O)[O-])cc1N(CC(O)CN1C(=O)NC(C)(C)C1=O)S(=O)(=O)c1ccccc1 (stereo not given),-11,7,3709,-5,-3
COc1ccc(NS(=O)(=O)c2ccc(SC)cc2)c(OC)c1,2,2,21230*,1,6
Cc1ccc(CN(C(=O)c2csnn2)C(C(=O)NC2CCCC2)c2ccco2)cc1 (stereo not given),-7,13,3847,5,-2
Cc1cc(C)nc(NC(=O)c2cccc(Cl)c2)n1,0,9,22692*,2,2
CCN(CC)C(=O)CSc1nc2ncccc2[nH]1,-4,9,24215*,0,?
COc1ccccc1CC(=O)O/N=C(\N)Cc1cccc2ccccc12,-1,8,22659*,3,2
Cc1cccc(OCc2nnc(SCC(=O)NC3CCCCC3)n2C)c1,1,-24,5136,2,3
O=C(Nc1ccc(OCC(=O)N2CCOCC2)cc1)c1cccc(Cl)c1,-13,4,6595,-8,-2
Cc1cc(C)n(CC(O)Cn2cnc3c2c(=O)n(C)c(=O)n3C)n1 (stereo not given),-5,-3,22564*,-4,-1
CCOc1cccc2cc(C(=O)NCc3ccc(OC)cc3)c(=N)oc12,4,12,5606,-1,0
Cc1cccc(NC(=O)Nc2ccccc2)n1,13,-4,3126,-6,-2
Brc1ccc2c(c1)C(c1ccc(N3CCOCC3)cc1)=NNC(c1cccs1)=N2,-1,9,19294*,-8,3
CCOC(=O)c1c(C)c(C(=O)Nc2ccccc2)c(C)n1CC,8,10,9794,0,0
Cc1cccc(N2CCN(C(=O)C3CCN(c4ncnc5c4nc4n5CCCCC4)CC3)CC2C)c1 (stereo not given),0,5,5840,-3,1
COC(=O)c1cccc(S(=O)(=O)N(Cc2ccco2)Cc2cc3ccc(OC)cc3[nH]c2=O)c1,-4,6,24753*,-1,-4
O=C(Nn1c(O)c(C=C2N=c3ccccc3=N2)sc1=S)c1ccc(Cl)cc1,58*,2,13151,70*,?
COCCCNC(=O)c1cc(C)nc2ccc(F)cc12,2,-3,21925*,-5,1
O=S(=O)(/N=C/c1c(O)ccc2ccccc12)c1ccccc1,42*,-4,3955,2,-1
O=C(NCCCN1CCN(Cc2ccccc2)CC1)C1CCN(S(=O)(=O)N2CCC3(CC2)OCCO3)CC1,23,3,21569*,4,-5
CCOC(=O)COc1ccc(S(=O)(=O)Nc2ccc(C)cc2)cc1,-2,-2,20911*,-1,?
Brc1ccc(OCc2nc(-c3ccccn3)n[nH]2)cc1,-14,6,2233,-2,-2
O=C(Nc1ccc(Cl)cc1Cl)NC1CCN(S(=O)(=O)c2ccc(F)cc2)CC1,-4,101*,3565,-2,1
COc1cccc2c1OC[C@@H](CO)[C@H]2N(C)C(=O)Nc1ccc(Cl)cc1Cl,-10,-3,17819*,-1,-7
CCN(CCCNC(=O)COc1cc(=O)n(CC)c2ccccc12)c1ccccc1,-1,4,19587*,-3,?
SMILES,BoNT-F LC inh,MazEF act,Autofluor counter,Anthrax LF inh2,BoNT A protease
C=CCNCCCCOc1ccc(Br)cc1C,-4,1,2515,-1,2
CNc1nc(NC)c2cn[nH]c2n1,-3,3,3902,5,0
CC(=O)NC12CC3CC(C)(C1)CC(NC(C)=O)(C3)C2,4,2,23165*,-2,?
COC(=O)CSc1nnc(-c2ccncc2)o1,19,4,16743*,3,?
CCN(C[C@H]1N[C@@](Cc2ccccc2)(C(=O)OC)[C@H]2C(=O)N(Cc3ccccc3)C(=O)[C@@H]12)C(=O)Nc1ccc(C(F)(F)F)cc1,-4,-6,4027,-3,0
CC1(C(=O)O)CCC(C(=O)NC2CCCCCC2)C1(C)C (stereo not given),3,13,21823*,1,5
CC(=O)NCCn1c(SCC(=O)c2ccccc2)nc2ccccc2c1=O,-5,-16,23027*,0,-2
CC(C)(C)NCCOCCOc1ccccc1-c1ccccc1,23,6,2654,1,3
COC(=O)c1ccccc1C(=O)c1c(C)cc(C)cc1C,0,.,5747,-6,-1
CCc1nc2ccc(C(=O)NCCCn3ccnc3)cn2c1N(CC)C(=O)NCCc1ccccc1,-4,.,3479,-2,0
